Values joined by “and” are separate entries in the source; they are usually repeats but may differ in a detail not shown here. Equal entries are not always repeated. For some assays here: Measured potencies and affinities stand elsewhere.
Columns and labels:
Design in all cases: scale not given: direction of the effect not stated beside the values
[1] = molecular target: Protein translocase subunit SecA (Escherichia coli (strain K12)) (UniProt P10408); assay: Assay to Identify E. coli SecA ATPase Inhibitors; type: functional; details: 30 µM
[2] = molecular target: T1, Ubiquitin-activating enzyme e1, putative (Leishmania donovani (strain BPK282A1)) (UniProt E9BSI1); assay: Leishmania donovani Ubiquitin Activating Enzyme (LdE1); type: functional; details: 30 µM
T1 sequence (whole entry): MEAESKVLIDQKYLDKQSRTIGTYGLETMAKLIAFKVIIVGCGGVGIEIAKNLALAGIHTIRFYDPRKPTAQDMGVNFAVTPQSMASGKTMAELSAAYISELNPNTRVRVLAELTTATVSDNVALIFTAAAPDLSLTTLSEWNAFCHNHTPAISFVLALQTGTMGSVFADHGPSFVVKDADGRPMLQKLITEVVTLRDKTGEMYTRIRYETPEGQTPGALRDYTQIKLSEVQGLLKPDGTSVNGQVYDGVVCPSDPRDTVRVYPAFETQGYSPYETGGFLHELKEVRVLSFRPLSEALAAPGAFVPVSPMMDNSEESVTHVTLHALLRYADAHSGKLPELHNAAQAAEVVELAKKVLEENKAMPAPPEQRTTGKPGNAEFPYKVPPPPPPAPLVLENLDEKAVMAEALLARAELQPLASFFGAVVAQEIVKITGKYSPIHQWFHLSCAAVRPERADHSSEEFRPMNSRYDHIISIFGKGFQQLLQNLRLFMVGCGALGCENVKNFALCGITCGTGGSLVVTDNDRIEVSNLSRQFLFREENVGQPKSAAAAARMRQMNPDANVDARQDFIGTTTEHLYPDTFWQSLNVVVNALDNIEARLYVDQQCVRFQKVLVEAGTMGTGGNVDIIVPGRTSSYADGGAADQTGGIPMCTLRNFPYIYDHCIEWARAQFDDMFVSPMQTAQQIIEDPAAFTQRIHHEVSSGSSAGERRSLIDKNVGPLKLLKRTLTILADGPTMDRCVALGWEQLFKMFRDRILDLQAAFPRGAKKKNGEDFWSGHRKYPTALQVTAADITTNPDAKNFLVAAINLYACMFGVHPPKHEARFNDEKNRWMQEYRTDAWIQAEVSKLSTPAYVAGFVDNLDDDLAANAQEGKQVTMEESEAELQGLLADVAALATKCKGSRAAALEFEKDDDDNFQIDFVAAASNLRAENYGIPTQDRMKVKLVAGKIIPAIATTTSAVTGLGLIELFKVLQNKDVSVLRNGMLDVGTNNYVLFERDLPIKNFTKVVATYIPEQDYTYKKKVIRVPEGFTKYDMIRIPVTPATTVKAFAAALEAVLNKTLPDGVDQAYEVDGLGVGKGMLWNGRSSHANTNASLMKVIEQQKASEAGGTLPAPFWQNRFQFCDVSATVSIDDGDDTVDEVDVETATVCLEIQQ

[3] = molecular target: Sialic acid-binding Ig-like lectin 9 (Homo sapiens) (UniProt Q9Y336); assay: Hs-Siglec9 ALPHAscreen SOP 20170721; details: 10 µM
Trypanosoma cruzi = assay: Trypanosoma cruzi phosphomannomutase and mannose-1-phosphate guanylyltransferase assay; type: functional; details: 10 µM
[4] = molecular target: T2, Arginase-2, mitochondrial (Homo sapiens) (UniProt P78540); assay: in vitro enzyme assay to detect the production of urea directly proportional to the activity of Arginase II; type: functional; details: 33.3 µM; note: in the data most compounds retested in dose-response had high values
T2 sequence (whole entry): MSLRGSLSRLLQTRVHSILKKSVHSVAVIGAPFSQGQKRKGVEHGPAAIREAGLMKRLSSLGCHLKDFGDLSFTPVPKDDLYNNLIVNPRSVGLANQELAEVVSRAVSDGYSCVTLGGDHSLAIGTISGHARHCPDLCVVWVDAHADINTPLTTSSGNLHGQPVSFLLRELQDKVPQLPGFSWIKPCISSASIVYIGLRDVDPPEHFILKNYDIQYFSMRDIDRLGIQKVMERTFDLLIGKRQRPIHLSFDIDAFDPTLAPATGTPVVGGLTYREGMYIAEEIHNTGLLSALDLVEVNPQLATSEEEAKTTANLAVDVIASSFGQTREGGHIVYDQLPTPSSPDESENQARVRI

[5] = molecular target: T3, Proteasome subunit beta (Trypanosoma cruzi) (UniProt O96673); assay: Trypanosoma cruzi proteasome chymotrypsin-like activity (TcProtChymo) assay.; note: in the data most compounds retested in dose-response had high values; type: functional; details: 9.37 µM
T3 sequence (whole entry): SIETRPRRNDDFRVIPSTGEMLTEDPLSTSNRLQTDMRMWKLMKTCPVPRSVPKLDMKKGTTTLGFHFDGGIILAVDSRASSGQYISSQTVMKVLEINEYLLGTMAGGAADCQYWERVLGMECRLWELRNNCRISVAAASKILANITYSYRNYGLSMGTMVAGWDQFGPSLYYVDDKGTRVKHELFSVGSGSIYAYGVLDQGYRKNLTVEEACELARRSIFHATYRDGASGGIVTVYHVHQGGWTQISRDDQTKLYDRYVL

Homo sapiens = species: Homo sapiens; assay: To identify inhibition of the IFN signalling (Jak-Stat) pathway via expression of an eGFP reporter gene under the control of an IFN-stimulated response element (ISRE) containing MxA promoter.; type: functional; details: 30 µM
[6] = molecular target: T4, Tyrosyl-tRNA synthetase, putative (Trypanosoma cruzi (strain CL Brener)) (UniProt Q4DSP6); assay: Trypanosoma cruzi tyrosyl tRNA synthetase (TcYRS) _High Tyrosine SOP; type: functional; details: 30 µM; note: in the data most compounds retested in dose-response had high values
T4 sequence (whole entry): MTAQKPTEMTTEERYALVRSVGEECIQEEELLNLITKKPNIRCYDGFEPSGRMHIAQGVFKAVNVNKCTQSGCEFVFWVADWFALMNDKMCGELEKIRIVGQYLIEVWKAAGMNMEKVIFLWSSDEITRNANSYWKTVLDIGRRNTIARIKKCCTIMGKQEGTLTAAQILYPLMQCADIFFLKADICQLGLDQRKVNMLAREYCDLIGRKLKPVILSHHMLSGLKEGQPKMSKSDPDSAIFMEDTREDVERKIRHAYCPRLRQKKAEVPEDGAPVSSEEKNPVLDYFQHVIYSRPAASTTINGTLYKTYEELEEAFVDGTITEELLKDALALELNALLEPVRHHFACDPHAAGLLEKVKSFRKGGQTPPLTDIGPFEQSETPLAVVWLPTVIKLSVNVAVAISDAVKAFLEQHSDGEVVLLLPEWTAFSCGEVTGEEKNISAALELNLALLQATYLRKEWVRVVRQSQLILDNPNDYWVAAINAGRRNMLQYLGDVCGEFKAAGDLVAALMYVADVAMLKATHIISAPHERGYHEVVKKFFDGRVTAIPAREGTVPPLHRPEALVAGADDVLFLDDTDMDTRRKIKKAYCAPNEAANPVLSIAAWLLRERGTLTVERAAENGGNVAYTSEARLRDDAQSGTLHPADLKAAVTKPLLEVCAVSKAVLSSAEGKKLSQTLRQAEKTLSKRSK

[7] = molecular target: T4, Tyrosyl-tRNA synthetase, putative (Trypanosoma cruzi (strain CL Brener)); assay: Trypanosoma cruzi tyrosyl tRNA synthetase (TcYRS) SOP; type: functional; details: 30 µM
[8] = molecular target: Chromo domain-containing protein 1 (Saccharomyces cerevisiae (strain ATCC 204508 / S288c) (Baker's yeast)) (UniProt P32657); assay: ScCHD-1 Enzyme Inhibition Assay; type: functional; details: 30 µM; note: in the data most compounds retested in dose-response had high values
N/A = assay: Trypanosoma cruzi proteasome luciferase counter-screen; type: functional; details: 9.37 µM

Chromo domain-containing protein 1 (Saccharomyces cerevisiae (strain ATCC 204508 / S288c) (Baker's yeast)), sequence (P32657 whole entry, the tested form may be a part): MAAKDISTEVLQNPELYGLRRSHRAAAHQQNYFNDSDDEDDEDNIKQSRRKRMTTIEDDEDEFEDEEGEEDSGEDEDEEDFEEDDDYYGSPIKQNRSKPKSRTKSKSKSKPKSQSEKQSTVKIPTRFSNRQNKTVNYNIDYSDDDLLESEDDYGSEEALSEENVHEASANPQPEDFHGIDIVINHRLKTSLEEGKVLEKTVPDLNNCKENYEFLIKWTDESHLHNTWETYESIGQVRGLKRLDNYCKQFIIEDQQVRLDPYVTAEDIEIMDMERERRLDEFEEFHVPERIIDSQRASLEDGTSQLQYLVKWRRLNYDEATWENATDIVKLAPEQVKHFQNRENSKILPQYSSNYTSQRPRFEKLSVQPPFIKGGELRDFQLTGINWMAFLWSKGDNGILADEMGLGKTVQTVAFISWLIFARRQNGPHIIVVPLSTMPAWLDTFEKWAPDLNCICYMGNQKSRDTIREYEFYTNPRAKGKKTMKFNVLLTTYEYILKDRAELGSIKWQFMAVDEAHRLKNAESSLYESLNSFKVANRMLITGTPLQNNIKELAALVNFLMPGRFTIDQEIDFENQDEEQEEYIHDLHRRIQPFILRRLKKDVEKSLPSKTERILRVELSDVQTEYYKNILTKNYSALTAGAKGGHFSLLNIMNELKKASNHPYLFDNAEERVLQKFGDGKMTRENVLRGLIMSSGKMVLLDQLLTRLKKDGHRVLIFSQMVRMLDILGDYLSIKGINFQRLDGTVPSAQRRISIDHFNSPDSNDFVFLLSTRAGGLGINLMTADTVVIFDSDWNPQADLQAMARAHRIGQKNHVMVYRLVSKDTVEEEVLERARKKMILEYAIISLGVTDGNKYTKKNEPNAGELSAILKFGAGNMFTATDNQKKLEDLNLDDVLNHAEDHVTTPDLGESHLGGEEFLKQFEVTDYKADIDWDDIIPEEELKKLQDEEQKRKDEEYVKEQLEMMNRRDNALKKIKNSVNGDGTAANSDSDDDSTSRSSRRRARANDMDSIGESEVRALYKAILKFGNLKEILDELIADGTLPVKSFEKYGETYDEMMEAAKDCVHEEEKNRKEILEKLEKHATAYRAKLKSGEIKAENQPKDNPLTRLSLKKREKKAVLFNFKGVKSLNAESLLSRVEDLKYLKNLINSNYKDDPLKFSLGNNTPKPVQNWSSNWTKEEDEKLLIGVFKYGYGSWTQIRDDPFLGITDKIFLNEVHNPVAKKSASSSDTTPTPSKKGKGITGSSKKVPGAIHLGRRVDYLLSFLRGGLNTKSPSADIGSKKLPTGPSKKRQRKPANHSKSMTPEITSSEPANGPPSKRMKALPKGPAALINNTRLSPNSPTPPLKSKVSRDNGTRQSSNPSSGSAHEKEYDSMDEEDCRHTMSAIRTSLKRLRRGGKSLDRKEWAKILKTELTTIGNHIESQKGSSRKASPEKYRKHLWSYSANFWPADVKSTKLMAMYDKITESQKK
Protein translocase subunit SecA (Escherichia coli (strain K12)), sequence (P10408 whole entry): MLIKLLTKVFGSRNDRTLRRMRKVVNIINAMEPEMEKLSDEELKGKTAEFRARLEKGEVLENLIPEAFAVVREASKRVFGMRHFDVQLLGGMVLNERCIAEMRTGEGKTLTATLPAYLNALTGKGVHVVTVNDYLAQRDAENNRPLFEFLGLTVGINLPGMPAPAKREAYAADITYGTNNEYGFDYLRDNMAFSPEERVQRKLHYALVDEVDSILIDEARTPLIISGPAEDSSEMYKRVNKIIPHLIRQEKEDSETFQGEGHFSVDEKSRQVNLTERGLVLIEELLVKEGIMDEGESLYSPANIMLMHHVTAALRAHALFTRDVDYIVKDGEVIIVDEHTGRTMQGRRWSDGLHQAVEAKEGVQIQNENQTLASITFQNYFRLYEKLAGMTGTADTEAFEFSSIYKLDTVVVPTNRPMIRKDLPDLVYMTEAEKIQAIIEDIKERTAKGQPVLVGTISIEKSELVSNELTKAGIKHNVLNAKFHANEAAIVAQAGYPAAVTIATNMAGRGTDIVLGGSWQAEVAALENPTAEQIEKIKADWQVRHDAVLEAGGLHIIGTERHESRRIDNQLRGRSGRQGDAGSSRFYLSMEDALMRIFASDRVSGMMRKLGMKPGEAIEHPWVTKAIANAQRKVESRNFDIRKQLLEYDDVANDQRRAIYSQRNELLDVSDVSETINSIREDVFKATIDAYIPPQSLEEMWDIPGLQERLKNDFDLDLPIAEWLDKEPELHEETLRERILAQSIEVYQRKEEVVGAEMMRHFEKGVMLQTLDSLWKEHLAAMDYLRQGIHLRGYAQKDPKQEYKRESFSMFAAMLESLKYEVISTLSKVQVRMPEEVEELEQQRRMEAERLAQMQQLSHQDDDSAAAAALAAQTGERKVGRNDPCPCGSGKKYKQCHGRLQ
Sialic acid-binding Ig-like lectin 9 (Homo sapiens), sequence (Q9Y336 whole entry): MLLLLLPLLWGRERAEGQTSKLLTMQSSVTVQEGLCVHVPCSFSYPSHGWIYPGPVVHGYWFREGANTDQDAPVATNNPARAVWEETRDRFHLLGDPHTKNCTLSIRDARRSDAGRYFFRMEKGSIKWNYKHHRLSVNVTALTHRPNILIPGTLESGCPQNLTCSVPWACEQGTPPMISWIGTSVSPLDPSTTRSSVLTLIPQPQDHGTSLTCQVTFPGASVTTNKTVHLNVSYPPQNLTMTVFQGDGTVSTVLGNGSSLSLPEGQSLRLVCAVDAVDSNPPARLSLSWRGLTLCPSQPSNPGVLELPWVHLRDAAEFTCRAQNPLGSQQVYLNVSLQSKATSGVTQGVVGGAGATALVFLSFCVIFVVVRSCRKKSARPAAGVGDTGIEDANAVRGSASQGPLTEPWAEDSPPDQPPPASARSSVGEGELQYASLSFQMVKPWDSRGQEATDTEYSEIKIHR

SMILES | Percent Effect [1] | Percent Effect [2] | Percent Effect [3] | Percent Effect (Trypanosoma cruzi) | Percent Effect [4] | Percent Effect [5] | Percent Effect (Homo sapiens) | Percent Effect [6] | Percent Effect [7] | Percent Effect [8] | Percent Effect (N/A)
CC(C)NC(=O)C1CN(C(=O)Nc2ccccc2)CC12CCOCC2 (centres undefined) | -8.24% | 3.9% | -2.62% | -3.02% | 1.22% | 22.9% | 14.5% | 6.84% | 2.56% | -3.13% | –
COCCOc1cccc(C(=O)N2CCCC(n3cccn3)C2)c1 (centres undefined) | -3.05% | 2.6% | 10.5% | -0.746% | -1.84% | 2.28% | 7.63% | 0% | 4.71% | 3.61% | –
COc1ncccc1NC(=O)c1cccc(C)n1 | 3.56% | 15.4% | -4.18% | 1.41% | 2.05% | 4.18% | 7.05% | 9.09% | 25.3% | -8.29% | –
CCN1CCN(c2ccc(CNC(=O)c3c(C)noc3C)cn2)CC1 | -1.13% | 21.3% | -5.5% | 3.01% | 2.66% | 23.8% | 1.82% | 1.58% | 15.4% | -14.6% | –
CC(=O)N(Cc1noc(C2CC2)n1)C1CCN(Cc2ccncc2)C1 (centres undefined) | -3.41% | 5.13% | -20.1% | 11.6% | -4.51% | 4.86% | 4.66% | 1.44% | 10.8% | -5.11% | –
Cc1ccc(N2CCC3(CCN(C(N)=O)CC3)CC2)nn1 | -4.59% | 1.3% | -5.12% | -8.47% | 3.64% | 13.5% | 5.72% | 1.58% | 0% | -0.155% | –
O=C(CCc1cc2n(n1)CCN(Cc1ncc[nH]1)C2)N1CCCC1 | -3.73% | 18.9% | 0.852% | 1.07% | 13.6% | 14.4% | 15.1% | 4.79% | 19.5% | -1.96% | –
CN(C)[C@@H]1CN(Cc2ccco2)C[C@@H]2CCCO[C@@H]21 | -2.22% | 6.49% | -4.86% | -5.16% | -1.22% | 9.27% | 3.2% | -0.526% | 7.69% | -3.13% | –
c1csc(-c2nc(CNC3CCc4ncnn4C3)cs2)c1 (centres undefined) | -3.1% | 10.3% | 2.55% | 0.469% | 2.05% | 7.93% | 0.908% | 6.22% | 18.1% | 1.57% | –
CCOC1COC2(CCN(Cc3ccc4c(c3)OCO4)CC2)C1 (centres undefined) | -2.81% | 19.5% | 5.28% | -1.13% | 3.65% | 5.06% | 17.9% | 8.7% | 12.5% | -4.64% | –
c1ccc2cc(OCCN3CCn4c(nnc4C4CC4)C3)ccc2c1 | -5.63% | -18.7% | -1.64% | 1.61% | -5.32% | 4.33% | -7.36% | 1.58% | -10.3% | -10.9% | –
Cc1nn(C)cc1CCC(=O)N1CCCC(n2cncn2)C1 (centres undefined) | -2.9% | 2.67% | 3.45% | 1.21% | 7.98% | 2.97% | -4% | 3.68% | 10.3% | -4.09% | –
O=C(O)c1cc(-c2cccnc2)cc(S(=O)(=O)N2CCCCCC2)c1 | -7.1% | 5.41% | 3.44% | -3.4% | 0.35% | 12.7% | 8.29% | 5.85% | -2.44% | -1.87% | –
c1ncn(CC2CN(Cc3noc(C4CC4)n3)CCO2)n1 (centres undefined) | -7.36% | 2.67% | 2.48% | -1% | -3.55% | -1.1% | 15.2% | -1.58% | 0% | -8.55% | –
Cc1cn2c(n1)CCC(NC(=O)c1c[nH]c(C)n1)C2 (centres undefined) | -6.87% | -10.7% | 1.48% | 3.61% | 0% | 10.9% | 17.2% | 3.68% | 7.69% | -13.6% | –
CCS(=O)(=O)N1C[C@@H](OCc2cccnc2)[C@H]2OCCC[C@H]21 | -10.2% | 1.3% | 6.61% | -4.58% | -3.64% | 7.68% | 9% | 4.74% | 7.69% | 0.0373% | –
OCC1CCCCN1c1ccc(-c2nc(-c3ccccc3F)no2)cn1 (centres undefined) | -2.19% | -5.41% | 7.51% | 5.14% | 16.4% | – | 1.31% | -0.532% | 4.88% | 86.3% | –
Cc1n[nH]c(C)c1C1COCCN1C(=O)c1cc(Cl)c[nH]1 (centres undefined) | -1.38% | 2.56% | 3.4% | -3.47% | 9.02% | -1.96% | 15% | -2.39% | 1.21% | 2.03% | –
Fc1cnc(N2CCOC3(CCN(Cc4ccsc4)CC3)C2)nc1 | -0.851% | 3.9% | -6.39% | -6.52% | 6.88% | – | 4.01% | 11.1% | 7.69% | -4.59% | 5.37% and 9.17%
Cc1ccc2oc(C(=O)N3CCCC(c4noc(C)n4)C3)cc2n1 (centres undefined) | -2% | 5.13% | 1.38% | -3.66% | 4.51% | 3.84% | 11% | 4.31% | 8.43% | -2.57% | –
Cc1cnc(C(=O)N2C[C@@H]3CN(CC4CCCC4)CCO[C@@H]3C2)cn1 | -3.12% | 11.7% | 4.74% | 0.682% | -3.24% | 9.97% | 11% | 5.79% | 10.3% | -2.15% | –
CSc1ccc(Cl)c(C(=O)N2CCCC(CNS(C)(=O)=O)C2)c1 (centres undefined) | 0.802% | 26% | -6.07% | 1.12% | -14.6% | 18.2% | 13% | 1.96% | 28.2% | -11.3% | –
Cc1c(F)cc(C(=O)O)cc1S(=O)(=O)Nc1cccc(C(F)F)c1 | -2.31% | -2.56% | 2.65% | 1.03% | 0.41% | 6.23% | 11.6% | -1.44% | -3.61% | -0.222% | –
Cc1nc(C)n(CC2CN(CCOc3ccccc3F)CCO2)n1 (centres undefined) | -2.06% | 5.33% | -0.849% | 0.803% | -2.66% | -2.97% | 9.21% | -1.58% | 0% | -2.97% | –
